Test results published in the supplement of paper PMC12350171.
Structures can show the parent of a compound that is named as a salt.

What was measured:
Details in all cases: 20 µM
[1] = tested on: Salmonella enterica typhimurium; assay: growth AUC normalised to DMSO control (fraction of control); higher = less growth inhibition, active = hit call of the paper
Summary of the method: (§1)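 Hemin and NAD were added to the medium for Haemophilus parainfluenzae. All pathogens, after two anaerobic passages, were inoculated at a starting OD578 of 0.01 into pre-reduced mGAM plates with 20 μM compound and 1% DMSO under breathable seals, and OD578 was read hourly for 24 h in three biological replicates. AUC of each growth curve was obtained with the trapezoidal rule up to the exponential-to-stationary transition and normalised to DMSO controls from the same plate.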

Shigella flexneri = assay: as above
Summary of the method: as §1

Vibrio cholerae = assay: as above
Summary of the method: as §1

[2] = tested on: Yersinia pseudotuberculosis; assay: as above
Summary of the method: as §1

P. vulgatus RND KO = assay: growth AUC normalised to DMSO control (median) (fraction of control); higher = less growth inhibition, active = hit call of the paper
Summary of the method: (§2)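 Area under the growth curve, calculated by the trapezoidal rule up to entry into stationary phase, was normalised to vehicle wells on the same plate. Strains had been passaged twice overnight without oxygen and then grown in mGAM in 96-well plates from OD578 0.01, each with an approved-drug library compound at 20 μM in 1% DMSO. OD578 was read hourly over 24 h in an anaerobic incubator, and the median of three biological replicates is given.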

P. vulgatus WT = assay: as above
Summary of the method: as §2

[3] = tested on: S. enterica typhimurium WT; assay: as above
Summary of the method: as §2

[4] = tested on: S. enterica typhimurium tolC KO; assay: as above
Summary of the method: as §2

Measured: growth AUC normalised to DMSO control
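Throughout, for growth AUC normalised to DMSO control (median): active when median AUC fell below 0.1.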

COc1ccccc1OCC(O)COC(N)=O (stereo not drawn) [Methocarbamol]
inactive: [1] 0.986 | Shigella flexneri 0.981 | Vibrio cholerae 0.94 | [2] 0.979 | P. vulgatus RND KO 0.993 | P. vulgatus WT 1.03 | [3] 1 | [4] 1

O=C1c2ccccc2S(=O)(=O)N1CCCCN1CCN(c2ncccn2)CC1 [Ipsapirone]
inactive: [1] 0.991 | Shigella flexneri 0.99 | Vibrio cholerae 0.957 | [2] 0.998 | P. vulgatus RND KO 1 | P. vulgatus WT 1.01 | [3] 0.989 | [4] 1.01

COC(=O)C1=C(C)NC(C)=C(C(=O)OCC(C)C)C1c1ccccc1[N+](=O)[O-] (stereo not drawn) [Nisoldipine]
inactive: [1] 1.01 | Shigella flexneri 1 | Vibrio cholerae 1.01 | [2] 0.991 | P. vulgatus RND KO 0.945 | P. vulgatus WT 0.981 | [3] 1.01 | [4] 0.95

c1coc(CNc2ncnc3[nH]cnc23)c1 [Kinetin]
inactive: [1] 1.01 | Shigella flexneri 1.02 | Vibrio cholerae 1.01 | [2] 0.992 | P. vulgatus RND KO 1.01 | P. vulgatus WT 1.05 | [3] 1 | [4] 1.01

COc1ccc(/C=C/C(=O)Nc2ccccc2C(=O)O)cc1OC [Tranilast]
inactive: [1] 0.999 | Shigella flexneri 0.973 | Vibrio cholerae 0.992 | [2] 1.01 | P. vulgatus RND KO 0.999 | P. vulgatus WT 1.02 | [3] 1.04 | [4] 0.952

CN1CCC(=C2c3ccccc3CCc3sccc32)CC1 [Pizotifen malate]
inactive: [1] 0.992 | Shigella flexneri 0.976 | [2] 0.998 | P. vulgatus RND KO 0.965 | P. vulgatus WT 0.973 | [3] 0.994 | [4] 0.963
active: Vibrio cholerae 0.873

CC(=O)CCCCn1c(=O)c2c(ncn2C)n(C)c1=O [Pentoxifylline]
inactive: [1] 1 | Shigella flexneri 0.979 | Vibrio cholerae 0.967 | [2] 0.989 | P. vulgatus RND KO 0.983 | P. vulgatus WT 0.99 | [3] 1 | [4] 0.987

Cc1cnc(C(=O)O)c[n+]1[O-] [Acipimox]
inactive: [1] 0.983 | Shigella flexneri 1 | Vibrio cholerae 0.982 | [2] 0.969 | P. vulgatus RND KO 1 | P. vulgatus WT 0.994 | [3] 1.01 | [4] 0.992

CC(C)NC[C@H](O)COc1ccc(CC(N)=O)cc1 [(S,-) Atenolol]
inactive: [1] 0.988 | Shigella flexneri 0.972 | Vibrio cholerae 0.996 | [2] 1.02 | P. vulgatus RND KO 0.985 | P. vulgatus WT 0.963 | [3] 0.987 | [4] 0.989

O=C(c1ccccc1)c1ccc2n1CCC2C(=O)O (stereo not drawn) [Ketorolac tromethamine]
inactive: [1] 0.986 | Shigella flexneri 0.972 | Vibrio cholerae 0.97 | [2] 0.983 | P. vulgatus RND KO 0.997 | P. vulgatus WT 1.01 | [3] 1.01 | [4] 1

NC(N)=Nc1nc(CSCC/C(N)=N/S(N)(=O)=O)cs1 [Famotidine]
inactive: [1] 1 | Shigella flexneri 0.965 | Vibrio cholerae 0.993 | [2] 0.97 | P. vulgatus RND KO 1.01 | P. vulgatus WT 1.04 | [3] 1.01 | [4] 0.996

CNCCCC12CCC(c3ccccc31)c1ccccc12 [Maprotiline hydrochloride]
inactive: [1] 1 | Shigella flexneri 0.999 | Vibrio cholerae 0.942 | [2] 1.01 | P. vulgatus RND KO 0.947 | P. vulgatus WT 0.985 | [3] 0.997 | [4] 0.982

Cc1c(O)c(=O)n(-c2ccccc2)n1C [Antipyrine, 4-hydroxy]
inactive: [1] 1.01 | Shigella flexneri 1.07 | Vibrio cholerae 1.01 | [2] 1.03 | P. vulgatus RND KO 1.01 | P. vulgatus WT 1.06 | [3] 1.01 | [4] 1

C=CCSCC1Nc2cc(Cl)c(S(N)(=O)=O)cc2S(=O)(=O)N1 (stereo not drawn) [Althiazide]
inactive: [1] 1.04 | Shigella flexneri 1.08 | Vibrio cholerae 1.03 | [2] 0.985 | P. vulgatus RND KO 1.04 | P. vulgatus WT 1.08 | [3] 1.01 | [4] 1.01

CCCN[C@H]1CCc2nc(N)sc2C1 [Pramipexole dihydrochloride]
inactive: [1] 0.989 | Shigella flexneri 0.972 | Vibrio cholerae 0.989 | [2] 0.994 | P. vulgatus RND KO 0.988 | P. vulgatus WT 0.997 | [3] 0.992 | [4] 0.999

CC[N+](CC)(CC)CCC(O)(c1ccccc1)C1CCCCC1 (stereo not drawn) [Tridihexethyl chloride]
inactive: [1] 1 | Shigella flexneri 1.03 | Vibrio cholerae 1.05 | [2] 1 | P. vulgatus RND KO 1.06 | P. vulgatus WT 1.07 | [3] 1.02 | [4] 0.686
